A short description of experiment [1]: A CellTox Green Cytotoxicity Assay to monitor cytotoxicity in HEK293 cells - 32 hour (AID 1224881). Note: nearly all actives have a fitted effect of over 40% in size. The procedure, abridged:
(§1)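 Homogeneous no-lysis format: HEK293 cell suspension mixed with CellTox Green reagent, seeded, incubated 5 h at 37 C/5% CO2, then dosed by pintool with compound in DMSO.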

Experiment [2] in a line: A CellTox Green Cytotoxicity Assay to monitor cytotoxicity in HepG2 cells - 0 hour (AID 1224882). Note: nearly all actives have a fitted effect of over 35% in size. The procedure, abridged:
(§2)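 Fluorescent DNA-binding dye, 600 HepG2 cells/well, 5 h preincubation then compound in DMSO; same plates read at 0–40 h, 37 C.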

Experiment [3] is described as follows: A CellTox Green Cytotoxicity Assay to monitor cytotoxicity in HepG2 cells - 32 hour (AID 1224883). Note: nearly all actives have a fitted effect of over 50% in size. Note: potency is the fitted concentration of half-maximal effect. The procedure, abridged:
as §2

A short description of experiment [4]: A CellTox Green Cytotoxicity Assay to monitor cytotoxicity in HEK293 cells - 8 hour (AID 1224884). Note: nearly all actives have a fitted effect of over 35% in size. The procedure, abridged: as §1
A short description of experiment [5]: qHTS RealTime-Glo MT Cell Viability Assay in HepG2 cells - 16 hour (AID 1224885). Note: nearly all actives have a fitted effect of over 50% in size. The procedure, abridged:
(§3)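 Cells + NanoLuc/prosubstrate dispensed (600 cells/well) → 5 h at 37 C/5% CO2 → compounds in DMSO transferred → 40 h incubation at 37 C, luminescence read at 0, 8, 16, 24, 32, 40 h.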

Experiment [6] is described as follows: qHTS RealTime-Glo MT Cell Viability Assay in HEK293 cells - 24 hour (AID 1224886). Note: nearly all actives have a fitted effect of over 50% in size. Note: potency is the fitted concentration of half-maximal effect. The procedure, abridged:
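Tox21 10K qHTS, HEK293, 600 cells/well, RealTime-Glo reagent co-dispensed with cells; 5 h preincubation, compound by pintool, 37 C, luminescence at 0–40 h.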
(In qHTS, concentration-response curves come from the screen itself.)

The nature of experiment [7]: qHTS RealTime-Glo MT Cell Viability Assay in HEK293 cells - 8 hour (AID 1224887). Note: top concentration of the series differs between compounds; nearly all actives have a fitted effect of over 50% in size. The procedure, abridged:
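Measured as luminescence from the same continuously cultured HEK293 wells at successive time points (0, 8, 16, 24, 32, 40 h) after compound addition. Reagent present from seeding; dosing at 5 h; incubation 37 C.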

Experiment [8] in a line: A CellTox Green Cytotoxicity Assay to monitor cytotoxicity in HEK293 cells - 16 hour (AID 1224888). Note: nearly all actives have a fitted effect of over 35% in size. The procedure, abridged: as §1
Experiment [9] can be described thus: qHTS RealTime-Glo MT Cell Viability Assay in HepG2 cells - 0 hour (AID 1224889). Note: nearly all actives have a fitted effect of over 50% in size. The procedure, abridged: as §3
Experiment [10] can be described thus: A CellTox Green Cytotoxicity Assay to monitor cytotoxicity in HepG2 cells - 8 hour (AID 1224890). Note: nearly all actives have a fitted effect of over 45% in size. The procedure, abridged:
as §2

Experiment [11] is described as follows: qHTS assay to identify small molecule antagonists of the estrogen receptor alpha (ER-alpha) signaling pathway using the BG1 cell line in the presence of 0.1 nM 17-beta-estradiol - cell viability counter screen (AID 1259241). Note: nearly all actives have a fitted effect of over 40% in size. The procedure, abridged:
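Cytotoxicity counter-screen: live-cell protease activity measured by fluorescence (30 min reagent step) in the same wells. Cells were VM7Luc4E2 with endogenous ER-alpha and ERE-driven luciferase, treated 22 hr at 37C alongside 0.1 nM 17beta-estradiol final.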

Experiment [12] is described as follows: qHTS assay to identify small molecule antagonists of the androgen receptor (AR) signaling pathway using the MDA cell line in the presence of 0.5 nM R1881 - cell viability counter screen (AID 1259242). Note: nearly all actives have a fitted effect of over 45% in size. The procedure, abridged: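 Human breast carcinoma MDA-kb2 cells, cultured without CO2, receive compounds alongside 0.5 nM (final) R1881 agonist. After 16 hr at 37C, viability is taken as live-cell protease signal.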

Experiment [13] addresses Estrogen receptor (Homo sapiens) (UniProt P03372). Briefly: qHTS assay to identify small molecule antagonists of the estrogen receptor alpha (ER-alpha) signaling pathway using the BG1 cell line in the presence of 0.1 nM 17-beta-estradiol (AID 1259244). Note: nearly all actives have a fitted effect of over 50% in size. Note: potency is the fitted concentration of half-maximal effect. The procedure, abridged:
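Seeding of stripped-serum-adapted VM7Luc4E2 cells, 24 h attachment, compound transfer, then 0.1 nM final 17beta-estradiol; after 22 h incubation, ONE-Glo reagent and luminescence reading.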

The nature of experiment [14]: qHTS assay to identify small molecule phospholipidosis (PLD) inducers (AID 1259344; active = well fitted curve in the direction sought with a large enough effect; an effect the other way counts as inactive or inconclusive). The procedure, abridged:
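Cells (HepG2, 900 per well) attach for 4 h, receive LipidTOX Red and compound together, incubate 24 h at 37 C, are fixed 30 min with paraformaldehyde/Hoechst, then imaged at one site per well.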

Experiment [15] can be described thus: qHTS assay to identify small molecule HDAC inhibitors (AID 1259364).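 Note: wild-type HCT-116 cells with endogenous class I/II HDAC activity; top concentration of the series differs between compounds; nearly all actives have a fitted effect of over 45% in size.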 The procedure, abridged: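 After a 2 hr compound incubation (37C, 5% CO2), HCT-116 cells seeded at 1,500/well the day before received HDAC-Glo reagent; signal read as luminescence after 30 min at room temperature.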
A short description of experiment [16]: qHTS assay to identify small molecule HDAC inhibitors - cell viability counter screen (AID 1259365). The procedure, abridged:
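CellTiter-Glo luminescence (30 min, room temperature) reported viability after a 2 h compound exposure at 37 C. Cells: wild-type HCT-116, 1,500 per well, seeded the night before.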

A short description of experiment [17]: qHTS assay to identify small molecule agonists of the sonic hedgehog signaling (Shh) pathway - cell viability counter screen (AID 1259366). Note: nearly all actives have a fitted effect of over 50% in size. Note: potency is the fitted concentration of half-maximal effect. The procedure, abridged: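 Cytotoxicity counter screen: CellTiter-Fluor reagent added after 23 h compound exposure, then 1 h at 37C and fluorescence read. Cells were 3T3 Gli1-Luc, seeded 2,000 per well and dosed 4 h post-plating.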

Experiment [18] can be described thus: qHTS assay to identify small molecule antagonists of the sonic hedgehog signaling (Shh) pathway - cell viability counter screen (AID 1259367). Note: nearly all actives have a fitted effect of over 55% in size. Note: potency is the fitted concentration of half-maximal effect. The procedure, abridged: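 Cytotoxicity was assessed in parallel with Shh reporter activity by measuring live-cell protease fluorescence (CellTiter-Fluor) in NIH/3T3 cells stably carrying Gli1-Luc, treated with compound under conditioned medium stimulation for 23 hr plus 1 hr reagent incubation.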

Experiment [19] is described as follows: qHTS assay to identify small molecule agonists of the sonic hedgehog signaling (Shh) pathway (AID 1259368; calls by dose curve;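 note: NIH/3T3-derived 3T3Gli1-Luc cells carrying a stable Gli1-driven firefly luciferase reporter; series mostly up to about 92 µM; nearly all actives have a fitted effect of over 15% in size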). The procedure, abridged: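 Stable NIH/3T3 Gli1-Luc reporter clone; 24 hr cpd exposure after a 4 hr settling period; luminescence endpoint.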
Experiment [20] in a line: qHTS assay to identify small molecule antagonists of the sonic hedgehog signaling (Shh) pathway (AID 1259369; calls by dose curve; note: nearly all actives have a fitted effect of over 45% in size; note: potency is the fitted concentration of half-maximal effect). The procedure, abridged:
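Gli1 transcriptional reporter (firefly Luc) in NIH/3T3 background, conditioned-medium activated. 24hr exposure, luminescence endpoint.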

Where “and” joins values, the source holds several entries; their conditions need not be identical. Identical values can stand only once. Inconclusive results are not listed. A structure can be active in one record and inactive in another. Calls of active or inactive are those of the source. Unless noted, calls come from the whole dose curve; as a rule, active = well fitted curve in the direction sought with a large enough effect in the repeat runs; inconclusive = weak or mixed curves; inactive = no such curve, though single readings can be large; an effect the other way counts as inactive or inconclusive.

Chain of Estrogen receptor (Homo sapiens) (P03372 whole entry, looked up): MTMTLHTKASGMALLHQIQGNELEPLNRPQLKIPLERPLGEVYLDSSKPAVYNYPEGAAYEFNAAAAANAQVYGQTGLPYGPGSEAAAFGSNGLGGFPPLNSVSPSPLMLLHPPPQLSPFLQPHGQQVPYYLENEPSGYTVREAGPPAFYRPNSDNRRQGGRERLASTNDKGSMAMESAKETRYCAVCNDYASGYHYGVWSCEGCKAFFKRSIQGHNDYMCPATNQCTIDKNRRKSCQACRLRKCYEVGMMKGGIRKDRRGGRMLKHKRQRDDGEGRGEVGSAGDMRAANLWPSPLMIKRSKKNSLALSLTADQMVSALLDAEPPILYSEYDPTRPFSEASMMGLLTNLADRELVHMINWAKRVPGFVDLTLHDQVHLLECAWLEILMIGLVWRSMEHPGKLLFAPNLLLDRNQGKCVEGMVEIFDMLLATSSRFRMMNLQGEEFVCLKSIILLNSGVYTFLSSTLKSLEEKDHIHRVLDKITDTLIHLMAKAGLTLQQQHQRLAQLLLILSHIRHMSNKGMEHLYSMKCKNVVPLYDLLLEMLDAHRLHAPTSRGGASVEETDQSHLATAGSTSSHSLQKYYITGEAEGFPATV

For the compound `Nc1ccncc1`, the Potency entry in experiment [1], in [2], in [3], in experiment [4], in experiment [5] and in [6] was “inactive” throughout. The Potency entry in experiment [7], in experiment [8], in experiment [9], in experiment [10], in [11] and in experiment [12] was “inactive” each time. In addition, the Potency result in [13], in experiment [15], in experiment [17], in experiment [18], in [19] and in experiment [20] was “inactive” in each case. The call in [14] and in experiment [16] was inactive.
As for `CCCCNC(=O)n1c(NC(=O)OC)nc2ccccc21`, the Potency entry in [1], in experiment [2], in experiment [4], in experiment [5], in experiment [6] and in experiment [7] was “inactive” each time. Moreover, the Potency result in [8], in experiment [9], in [10], in [11], in experiment [12] and in experiment [13] was “inactive” in each case. Further, the Potency entry in experiment [17] and in experiment [19] was “inactive” in each case. In addition, the Potency in experiment [3] was 12.2 µM (active) and inactive; in experiment [18] it was 60.8 µM (active) and inactive; in experiment [20], 30.5 µM (active) and inactive. Also, the result in experiment [16] was inactive.
With `Cc1c(COC(=O)[C@@H]2[C@H](/C=C(\Cl)C(F)(F)F)C2(C)C)cccc1-c1ccccc1`, the Potency entry in [1], in experiment [2], in [3], in experiment [4], in [5] and in [7] was “inactive” throughout. Further, the Potency result in experiment [8], in experiment [9], in experiment [10], in experiment [11], in experiment [12] and in [13] was “inactive” throughout. The Potency result in experiment [15], in [17], in [18], in experiment [19] and in experiment [20] was “inactive” throughout. Further, in experiment [6], the Potency was 21.4 µM (active). The call in experiment [16] was inactive.
Turning to `Nc1ccc(-c2ccc(N)c(N)c2)cc1N`, the Potency entry in experiment [1], in [2], in [3], in experiment [4], in experiment [5] and in [6] was “inactive” in each case. Moreover, the Potency result in experiment [7], in experiment [8], in [9], in [10], in [11] and in experiment [12] was “inactive” in each case. Also, the Potency entry in experiment [18] and in [19] was “inactive” in each case. Moreover, the compound was called inactive in [16]. In [20], the Potency was 13.6 µM (active).
With `NNC(N)=S`, the Potency result in [1], in experiment [2], in experiment [3], in [4], in experiment [5] and in experiment [6] was “inactive” throughout. Also, the Potency entry in experiment [7], in [8], in experiment [9], in experiment [10], in experiment [11] and in [12] was “inactive” each time. The Potency result in experiment [15] and in experiment [19] was “inactive” throughout. In addition, the Potency in experiment [13] was 63.5 µM (active) and inactive; in [17], 45 µM (active); in [18], 20.1 µM (active) and 61.1 µM (active); in [20], 8.97 µM (active) and 12.2 µM (active). Moreover, in experiment [16], the result was inactive.
For `Cc1ccccc1[N+](=O)[O-]`, the Potency entry in experiment [1], in experiment [2], in experiment [3], in [4], in experiment [5] and in experiment [6] was “inactive” each time. Moreover, the Potency result in [7], in experiment [8], in experiment [9], in [10], in experiment [11] and in experiment [12] was “inactive” each time. The Potency result in experiment [13], in [15], in experiment [17], in experiment [18], in experiment [19] and in [20] was “inactive” throughout. In addition, the result in experiment [16] was inactive.

Values taken from PubChem BioAssay (Tox21).
